Screening data from PubChem BioAssay.
Compounds with a hit are over-represented: about 1.7% of the library has one in this group of screens.
PTHR1 ag = PTHR1 (human) receptor agonism; AID 743266; actives 0.075% (n = 410,000); HEK293 GP2 PTHR1 cells, GloSensor cAMP luminescence, 1 h; Potency, µM (highest dose often 115 µM), without a hit: top-dose activation, most hits filed as activators; further: potency means the concentration at half of the fitted maximal effect; nearly all actives have a fitted effect of over 55% in size
Target sequence (Q03431 whole entry, looked up): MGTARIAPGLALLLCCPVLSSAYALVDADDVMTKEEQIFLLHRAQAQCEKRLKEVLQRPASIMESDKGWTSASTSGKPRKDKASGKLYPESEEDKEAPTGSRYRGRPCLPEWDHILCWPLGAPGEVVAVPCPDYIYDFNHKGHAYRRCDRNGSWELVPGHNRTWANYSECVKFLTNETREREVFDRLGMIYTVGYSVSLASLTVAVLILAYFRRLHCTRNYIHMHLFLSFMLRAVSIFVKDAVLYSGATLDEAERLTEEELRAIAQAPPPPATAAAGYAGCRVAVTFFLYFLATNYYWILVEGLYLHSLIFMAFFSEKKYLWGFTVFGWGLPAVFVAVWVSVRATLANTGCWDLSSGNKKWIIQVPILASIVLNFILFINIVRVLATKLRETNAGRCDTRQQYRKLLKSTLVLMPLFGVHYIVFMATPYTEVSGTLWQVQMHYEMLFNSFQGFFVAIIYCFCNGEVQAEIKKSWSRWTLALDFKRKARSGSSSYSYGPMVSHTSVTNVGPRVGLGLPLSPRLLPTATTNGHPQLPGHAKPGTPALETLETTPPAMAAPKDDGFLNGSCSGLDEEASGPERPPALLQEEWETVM
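HEK-293-derived GP2 cells expressing PTHR1 and a GloSensor cAMP reporter, 3,000/well, plated overnight, given luciferin plus IBMX (each 0.5 mM as added) for 1 h at 37 °C, then compound for 1 h at 37 °C. Luminescence was read after 15 min at room temperature.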
GLP1R inv ag = acts as inverse agonist at human GLP-1 receptor. P43220. HEK293 GLP-1R CRE-luciferase, luminescence, 24 h; GLP-1R form is constitutively active. Potency, µM (series often up to 38.3 µM), for the others: at the highest dose activity change, negative = inhibition, actives largely listed as inhibitors. actives 1.6% (n = 410,000); further: potency means the concentration at half of the fitted maximal effect; on the % scale 0 is the no-effect control and ±100 the full control effect; nearly all actives have a fitted effect of over 55% in size
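Inverse agonists were sought by their lowering of basal cAMP reporter luciferase output in HEK293 cells stably carrying constitutively active human GLP-1R, after 24 h compound treatment.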
LDHA inh = inhibitors of human lactate dehydrogenase A. P00338. purified LDHA, NADH/diaphorase-resazurin fluorescence; hits give low values. activity change, % (values are at about 110 or 230 µM). actives 0.15% (n = 480,000); in the data active means activity change below about -30%; inconclusive means mostly about -25% to -30%;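 further: plate controls were DMSO wells for no effect and wells without enzyme for full effect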
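Enzyme activity of human lactate dehydrogenase 5 (2 nM; 0.06 mM NADH, 0.2 mM pyruvate, 5 min, RT) is measured via a resazurin/diaphorase fluorescence readout of residual NADH.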
HEK293 tox = cytotoxicity counter-screen for GLP-1 receptor inverse agonists | HEK293 cAMP-luciferase reporter cells, luminescence, 24 h | Potency, µM (series often up to 38.3 µM), without a hit: at the top dose activity change, negative = inhibition, actives largely listed as inhibitors | actives 0.13% (n = 410,000);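 further: loss of luciferase light is scored as toxicity; potency means the concentration at half of the fitted maximal effect; on the % scale 0 is the no-effect control and ±100 the full control effect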
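Seeding density was 200 cells/uL; after overnight-length (12 h) culture, 23 nL compounds went on for 24 h at 37 °C. Readout used a luciferase detection reagent, luminescence taken after 12 min at room temperature.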
mIDH1 inhibitor = human IDH1 R132H inhibition; actives 0.093% (n = 390,000); AID 602179; Potency, µM (doses to about 76.6 µM), for inactives: at the highest dose activity change, negative = inhibition, actives largely listed as inhibitors; IDH1-R132H enzyme, NADPH consumption, diaphorase/resazurin fluorescence; O75874; further: potency means the concentration at half of the fitted maximal effect; on the % scale 0 is the no-effect control and ±100 the full control effect; nearly all actives have a fitted effect of over 65% in size
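IDH1-R132H (0.5 ug/mL dispensed) in pH 7.5 Tris buffer was preincubated 30 min with compound, then given a substrate mix of 0.016 mM NADPH and 2 mM alpha-KG for 80 min at room temperature; remaining NADPH was read by diaphorase/resazurin fluorescence.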
GLP-1R agonist = activates the human GLP-1 receptor | Potency, µM (titrated, usually from 45.6 µM), for the others: at the highest dose activation, hits mostly activators | HEK293 GLP-1R CRE-luciferase, luminescence, 4-6 h; cells express a hypersensitive GLP-1R form | AID 624172 | actives 0.007% (n = 380,000) | P43220; further: potency means the concentration at half of the fitted maximal effect; % of control where 0% means no effect
Active calls of the source: *; [ ] = another dose, or the depositor's remark. Unless noted, the call rests on the fitted dose curve; in most records, active means well fitted curve in the direction sought with a large enough effect; inconclusive means small, poorly fitted or top-dose-only effect, or another doubt; inactive means no such curve, though single readings can be large; an effect the other way counts as inactive or inconclusive.

Results for C[C@@H]1O[C@@H](O[C@H]2C[C@@H](O)[C@]3(CO)[C@@H]4C(CC[C@]3(O)C2)[C@@]2(O)CC[C@H](C3COC(=O)C3)[C@@]2(C)C[C@H]4O)[C@H](O)[C@H](O)[C@H]1O (some centres undefined) ?
PTHR1 ag: -36%; GLP1R inv ag: 1µM*; LDHA inh: -8; HEK293 tox: inconclusive; mIDH1 inhibitor: 13%; GLP-1R agonist: -10%

How did O=C(O)c1cncc(O)c1 do in these assays?
LDHA inh: 0

How did CC12CN3CC(C)(CN(C1)C3c1ccccn1)C2=O (centres undefined) do in these assays?
LDHA inh: 6

What do the screens show for `C=C1C(=O)OC2CC(C)C3C=CC(=O)C3(C)C(O)C12` (centres undefined)?
PTHR1 ag: -98%; GLP1R inv ag: inconclusive; LDHA inh: -1; HEK293 tox: -65%; mIDH1 inhibitor: 6%; GLP-1R agonist: -34%

What do the screens show for `Oc1ccc(Cl)cc1Sc1cc(Cl)ccc1O`?
PTHR1 ag: -24%; GLP1R inv ag: 10µM*; LDHA inh: -2; HEK293 tox: -11%; mIDH1 inhibitor: -5%; GLP-1R agonist: 4%

What do the screens show for `CC1CCC(NC(=O)CN2CCN(S(=O)(=O)c3ccc(Br)s3)CC2)CC1` (centres undefined)?
PTHR1 ag: inactive; GLP1R inv ag: 10µM*; LDHA inh: 1; HEK293 tox: inconclusive; mIDH1 inhibitor: 2%; GLP-1R agonist: -1%

How did CC(C)N1C(=O)CC2(CC[N+](C)(CCOC(=O)C(O)(c3ccccc3)c3ccccc3)CC2)C1=O (centres undefined) do in these assays?
PTHR1 ag: inconclusive; GLP1R inv ag: 0%; LDHA inh: -34*; HEK293 tox: -2%; mIDH1 inhibitor: 5%; GLP-1R agonist: -26%

Results for CC(=O)c1c(C)[nH]c(C(=O)C(C)NC(C)c2ccc(Cl)cc2Cl)c1C (centres undefined) ?
LDHA inh: -1

Results for Cc1cccc(C)c1-n1nnnc1C1(NC(C)C)CCCCC1 ?
LDHA inh: -3

What do the screens show for `CC1=Nc2ccccc2/C1=C/c1c(O)[nH]c(=O)[nH]c1=O`?
PTHR1 ag: -10%; GLP1R inv ag: 0%; LDHA inh: 0; HEK293 tox: -18%; mIDH1 inhibitor: 1%; GLP-1R agonist: -5%

What do the screens show for `CCCCOc1ccc(CN2CCN(CCO)CC2)cc1`?
PTHR1 ag: -2%[57.5 µM]; GLP1R inv ag: -5%; LDHA inh: -3; HEK293 tox: -13%; mIDH1 inhibitor: 1%; GLP-1R agonist: -9%

What do the screens show for `O=C(Nc1ccc(OC(F)(F)F)cc1)C1CCN(S(=O)(=O)c2cccs2)CC1`?
PTHR1 ag: -91%; GLP1R inv ag: 5µM*; LDHA inh: -3; HEK293 tox: -26%; mIDH1 inhibitor: inconclusive

Results for Cc1cccc(NP(=O)(Oc2ccccc2)Oc2ccccc2)c1C ?
PTHR1 ag: -39%; GLP1R inv ag: 10µM*; LDHA inh: 0; HEK293 tox: -13%; mIDH1 inhibitor: 0%; GLP-1R agonist: 5%

How did NCCCc1c[nH]c2ccccc12 do in these assays?
LDHA inh: 4

How did Clc1ccc([C@@H](OCCN2CCCCC2)c2ccccc2)cc1 do in these assays?
GLP-1R agonist: -4%[19.8 µM]

Results for CC(C)(C)c1ccc(C(=O)C2CCCN(Cc3ccon3)C2)cc1 (centres undefined) ?
PTHR1 ag: -31%; GLP1R inv ag: inconclusive; LDHA inh: -6; HEK293 tox: 3%; mIDH1 inhibitor: -1%; GLP-1R agonist: -2%

How did Cc1ccc(S(=O)(=O)N(CC(=O)NCCSc2ccc(Cl)cc2)c2ccccc2C)cc1 do in these assays?
PTHR1 ag: inactive; GLP1R inv ag: 11µM*; LDHA inh: 2; HEK293 tox: -3%; mIDH1 inhibitor: 13%
